Hits are enriched below; roughly 21% of the tested compounds scored in any of these assays.
Pf growth 96h = P. falciparum growth inhibition at 96 hours. hit rate 6.9% among 320,000. Potency, µM (highest dose often 28.7 µM), for the others: at the top dose activity change, negative = inhibition, actives largely listed as inhibitors. P. falciparum luciferase reporter growth, 96 h; further: potency means the concentration at half of the fitted maximal effect; on the % scale 0 is the no-effect control and ±100 the full control effect
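Delayed-death screen, second-generation endpoint: infected erythrocytes, 2% hematocrit, 0.05% parasitemia final; 96 hours at 37 C, 5% CO2; luciferase detection reagent; luminescence decrease equals reduced growth.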
HCV inhibitor = blocks hepatitis C virus. Huh7.5.1 HCVcc-Cre infection, luciferase reporter, 44 h. Potency, µM (series often up to 41.8 µM), inactives show top-dose activity change, negative = inhibition, most hits filed as inhibitors. hit rate 3.4% among 340,000; further: potency means the concentration at half of the fitted maximal effect; on the % scale 0 is the no-effect control and ±100 the full control effect
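Cells seeded at 1,000/well and cultured 4 h, then compounds added followed by HCVcc-Cre virus (~0.5 moi). After 44 h further culture, luciferase substrate was added, plates held 15 min at room temperature, and luminescence read for 15 sec.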
HCMV antiviral = blocks human cytomegalovirus replication; HFF cells, HCMV-luciferase reporter, 72 h; hits give low values; activity change, negative = inhibition, % at 57.5 µM; hit rate 4.5% among 410,000; AID 1259415; in the data active means activity change below about -60%; inconclusive means no clear call, values can overlap the other calls; inactive means above about -39%; further: on the % scale 0 is the no-effect control and ±100 the full control effect
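Inhibition of viral replication was scored as loss of reporter luminescence in HFFs infected with HCMV-luciferase (MOI 1 PFU/cell) for 72 h; compounds tested at 2 doses, normalized to buffer and Salinomycin controls.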
Shiga inhibitor = Shiga toxin inhibition. inhibition, % at 38.7 µM. hit rate 9.2% among 290,000. Vero cells, Shiga toxin protein synthesis inhibition reporter. AID 2315; in the data active means inhibition mostly above about 28%, no sharp cut-off; inactive means mostly below about 43%; further: 0% is about no effect
Cycloheximide cs = counter-screen for Shiga toxin inhibitors: cycloheximide protein synthesis inhibition | hit rate 12% among 300,000 | max response, % | AID 2314 | cell reporter, cycloheximide protein synthesis inhibition counterscreen; in the data active means max response mostly above about 13%, no sharp cut-off; inactive means mostly below about 14%; further: read at 38.3 µM for the half of the compounds with a filed dose; 0% is about no effect
Pf growth 48h = inhibits P. falciparum growth in the first generation, 48 h | P. falciparum luciferase growth in erythrocytes, 48 h | Potency, µM (doses to about 28.7 µM), inactives show top-dose activity change, negative = inhibition, hits mostly inhibitors | hit rate 5.9% among 310,000 | AID 504832; further: potency means the concentration at half of the fitted maximal effect; on the % scale 0 is the no-effect control and ±100 the full control effect
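A one-generation exposure of luciferase-tagged malaria parasites in RPMI 1640/Albumax erythrocyte culture, 37 C and 5% CO2. Inhibition is inferred from decreased luminescence after adding detection reagent.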
* marks the source's active call; other numbers are inactive results; i = inactive; ? = inconclusive; · = no result given. Unless noted, the call rests on the fitted dose curve; in most records, active means well fitted inhibition curve with a large enough effect; inconclusive means small, poorly fitted or top-dose-only effect, or another doubt; inactive means no such curve, though single readings can be large or run the other way.

SMILES | Pf growth 96h | HCV inhibitor | HCMV antiviral | Shiga inhibitor | Cycloheximide cs | Pf growth 48h
O=C(Nc1ccccn1)c1ccc(Br)c(S(=O)(=O)N2CCCCC2)c1 | ? | 19% | 3 | -2 | -2 | ?
CCOC(=O)c1cnn(-c2ccc(C(=O)Nc3ccc(OC(F)(F)F)cc3)cc2)c1N | · | · | 15 | · | · | ·
COC(=O)c1ccc(/C=N/OCC(=O)NC2CCCC(C)C2C)cc1 (centres undefined) | -15% | ? | 10 | -9 | -3 | ·
CCOc1ccc(NC(=O)CN(C)C(=O)c2c(C)nn(Cc3ccccc3Cl)c2C)cc1OCC | · | -26% | -16 | · | · | ·
CCc1ccc(NC(=O)C2CCCN2c2nn3c(=O)cc(C)nc3s2)cc1 (centres undefined) | 13µM* | 5% | 20 | -5 | -2 | -3%
CCCC(=O)Nc1ccc2nc(SCC(=O)Nc3ccc(N4CCOCC4)c(Cl)c3)sc2c1 | ? | ? | -10 | 150* | 52* | ?
CCCc1cc(C(=O)Nc2ccc(C(C)=O)cc2)no1 | ? | 7% | 23 | 82* | 42* | 93%
N#Cc1ccc(-n2c(-c3ccccc3)nnc2-c2ccccc2)cc1C#N | 0% | ? | -31 | 37 | 30* | ?
CCCNC(=O)C1CCN(S(=O)(=O)c2ccc(Br)cc2)CC1 | 13% | ? | -6 | 9 | 1 | 4.7µM*
COc1ccc(-c2cc(C(F)(F)F)n3nc(C(N)=O)cc3n2)cc1 | · | · | -26 | · | · | ·
CC(OC(=O)c1ccc2ncsc2c1)C(=O)NC1CCCCC1C (centres undefined) | 2% | ? | -15 | · | · | 3%
COC(=O)C(C)Oc1ccc(-c2nccc(-c3cccs3)n2)cc1 (centres undefined) | 7% | ? | 33 | 51* | 27* | 2%
O=C(Nc1csc([N+](=O)[O-])c1)Nc1c(Cl)cccc1Cl | -18% | -10% | -76* | -13 | 1 | ?
CCc1n[n+](CC(=O)c2ccccc2)c(N)s1 | 64% | -11% | -7 | 53 | 22* | 266%
O=C(C1CC(=O)N(C2CCCCC2)C1)N1CCC2(CC1)OCCO2 (centres undefined) | -9% | 8% | 1 | 32 | 13* | 20%
Cc1nc2ccccc2n1CC(O)Cn1c2ccccc2c2ccccc21 (centres undefined) | · | -5% | -20 | -11 | -3 | 12µM*
Cc1ccc(OCC(=O)NNC(=O)Nc2ccc(Cl)cc2)c(Br)c1 | · | -2% | -28 | · | · | ·
Cc1ccc(/C=c2\sc3nc(-c4cccnc4)nn3c2=O)cc1 | ? | 14% | 24 | 2 | -2 | -2%
COc1ccc(-c2cc(=O)oc3c(C)c(OCC(=O)NCC4CCC(C(=O)O)CC4)ccc23)cc1 (centres undefined) | 13µM* | 9% | 13 | -4 | -1 | -34%
CC(C)[N+](C)(C)CC#CC(O)(c1ccccc1)c1ccccc1 | -19% | -3% | 43 | -17 | -3 | -22%
CS(=O)(=O)N(C(=O)NC(=O)NC12CC3CC(CC(C3)C1)C2)C1CCCCC1 | -29% | 6% | -64* | -6 | -5 | 18%
Cc1cccc(Cn2ccc(NC(=O)c3ccc4c(c3)OCO4)n2)c1 | ? | 8% | -27 | 74* | 28* | 8%
CCCCOC(=S)NC(=O)c1sc2ccccc2c1Cl | 60% | 1% | 10 | 36 | 22 | 16%
C#Cc1cccc(-n2nnc(C(=O)OC)c2-c2ccccc2)c1 | -8% | 3% | -102* | 16 | -2 | ·
N#CC1=C(N)Oc2ccc3ccc(O)cc3c2C1c1cccnc1 (centres undefined) | ? | -8% | 55 | -10 | -1 | 1.3µM*
SMILES | Pf growth 96h | HCV inhibitor | HCMV antiviral | Shiga inhibitor | Cycloheximide cs | Pf growth 48h
O=C(NC1CCCCCC1)C1c2ccccc2C(=O)N1Cc1ccco1 (centres undefined) | 1µM* | 10% | 1 | -5 | -1 | 0%
Cc1nn(CC(=O)NC2CC2)c(=O)c2cc3cc(F)ccc3n12 | · | · | 11 | · | · | ·
CSc1nsc(SCC(=O)Nc2ccc(C(C)=O)cc2)n1 | -45% | -4% | 139 | 72* | 47* | ·
O=c1oc2ccccc2cc1-c1ccc(O)cc1O | 19% | 11% | 11 | 15 | 2 | 42%
O=C(Nc1ccc(F)cc1)c1cccc2ccccc12 | -10% | -11% | 64 | 15 | 24* | 10%
COCCCNCCCCSc1ccc(Cl)cc1 | ? | 13µM* | -26 | -6 | -2 | -13%
O=C(NC1CCCCCCC1)c1ccccc1O | ? | -1% | 91 | 75* | 31* | 12µM*
Cn1c(=O)c2c(nc(N3CCC(C(N)=O)CC3)n2CCSc2nc3ccccc3s2)n(C)c1=O | 3% | -3% | -28 | -14 | 13 | 2.9µM*
CC(C)(C)c1ccc(OCc2ccc(C(=O)NCc3cccnc3)o2)cc1 | 4% | -7% | 54 | 176* | 45* | 18%
CCCCc1nn2c(=O)cc(COC(=O)CNC(=O)c3ccccc3C)nc2s1 | · | · | -2 | · | · | ·
CCN(C(=O)CN1CC(C)OC(C)C1)c1c(N)n(Cc2ccccc2)c(=O)[nH]c1=O (centres undefined) | 30% | -23% | -8 | -4 | 10 | 1%
COCCN1C(=O)/C(=C2/C(=O)N(CC(=O)Nc3ccccc3Cl)c3ccccc32)SC1=S | ? | · | 11 | -7 | -2 | ?
COc1ccc(S(=O)(=O)N2CCN(S(=O)(=O)c3ccc(C(F)(F)F)cc3)CC2)cc1C | 12µM* | 29% | -21 | -18 | -4 | 1%
CC1CN(C(=O)CCC(=O)NCc2ccc(F)cc2)c2cc(Cl)ccc2O1 (centres undefined) | · | · | 13 | · | · | ·
Cc1cc(NC(=O)c2ccc(Br)o2)cc(-c2nc3ccccc3o2)c1O | · | · | 9 | · | · | ·
O=[N+]([O-])/C(Cl)=C1\NCCN1Cc1ccc(Cl)nc1 | 40% | 1% | -23 | 8 | 2 | 32%
CCc1ccccc1NC(=O)C1CCCN(c2ncnc3onc(C)c23)C1 (centres undefined) | · | · | -7 | · | · | ·
CCOc1ccc(C(=O)Nc2ccccc2N2CCCC2)cc1 | ? | ? | -76* | 72 | 29* | ?
